Assay results taken from PubChem BioAssay (NCI).
The panel holds about 83,000 compounds, 20% with a hit somewhere; the sample as a whole holds those more often.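 The test compound was applied at a single concentration to cells in 96-well plates for 48 hours, and percent growth was recorded.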 A number with no mark means an inactive call. Active and inactive are the calls of the source. How the source made its calls: active means growth percent below 10; inactive means the rest.

Tested on: OVCAR-4 ovarian
Experiment: NCI-60 one-dose screen, 48 h (100 = growth as untreated, 0 = no growth, -100 = all killed)
Conditions: 10 µM unless noted

Row | Structure (SMILES) | growth
1 | COc1cc(Cn2c(-c3nonc3N)nc3ccccc32)ccc1C | 62.6%
2 | COc1ccc(/C=N/NC(=O)Cn2c(Cc3cccc4ccccc34)nc3ccccc32)cc1 | 104%
3 | Cc1ccc(Cn2c(-c3cccs3)nc3ccccc32)cc1 | 76.6%
4 | Cc1ccc(OCCn2c(C)nn(-c3ccc(Cl)cc3)c2=O)cc1 | 98.9%
5 | COc1ccc(-c2nc(-c3ccccc3)c(-c3ccccc3)n2C2CC2)cc1OC1CCCCC1 | 67.9%
6 | COc1cc(/C=C2\CCCC3=C2NC(C)=NC3c2cc(OC)c(OC)c(OC)c2)cc(OC)c1OC (stereo not given) | 42.2%
7 | CCN1C(=O)N[C@H]2[C@@H]3NC(=O)c4ccc(Cl)n4[C@@H]3C[C@]21O | 3.02% (active)
8 | CC(C(=O)n1cc(-c2ccccc2)c(-c2ccccc2)c1)c1ccccc1 (stereo not given) | 107%
9 | CC(Br)C(OC(=O)c1ccccc1Cl)c1cc2c(cc1Br)OCO2 (stereo not given) | 77.9%
10 | CCC(c1cccc(Br)c1)C(C(=O)O)c1ccc(OC)cc1 (stereo not given) | 114%
11 | COC(=O)CCCCN=Cc1c(O)c(O)c(C(C)C)c2cc(C)c(-c3c(C)cc4c(C(C)C)c(O)c(O)c(C=NCCCCC(=O)OC)c4c3O)c(O)c12 | 13.7%
12 | Cc1cc(C(=O)CSc2nc3ccccc3c(=O)[nH]2)c(C)n1C | 123%
13 | Cn1cc(C=O)c2ccccc21 | 101%
14 | CC(=O)N1Cc2ccccc2C(C)Cc2cc(Cl)ccc21 (stereo not given) | 97.9%
15 | Cn1c(=O)c2c(nc3n2CCN(CCc2ccc(OCCN4CCOCC4)cc2)C3)n(C)c1=O | 95.5%
16 | O=C(/C=C/c1ccccc1)n1c(-c2ccc(Cl)cc2)nc2ccccc21 | 30%
17 | COc1cc(C2CC(c3c(C)[n+]([O-])c4ccccc4[n+]3[O-])=NN2)cc(OC)c1OC (stereo not given) | 104%
18 | CCOC(=O)c1cc(/C(=N\O)c2cc(OC)c(OC)c(OC)c2)n2c(C)cccc12 | 54.1%
19 | COC(=O)CCCCCCN=Cc1c(O)c(O)c(C(C)C)c2cc(C)c(-c3c(C)cc4c(C(C)C)c(O)c(O)c(C=NCCCCCCC(=O)OC)c4c3O)c(O)c12 | 27.7%
20 | COc1ccc(/C(=N/O)c2cc(OC)c(OC)c(OC)c2)c(OC)c1N | 50%
21 | COc1ccc(-n2c(C)cc(-c3ccccc3)c2C)cc1 | 38%
22 | N#CC1=C(N)OC2=C(C(=O)CCC2)C1c1ccco1 (stereo not given) | 106%
23 | C=CCc1cc(Cl)cc2c(OC(C)=O)c(C(C)=O)c(-c3ccccc3)nc12 | 100%
24 | COc1cc(/C=C/C(=O)c2ccc(NC(=O)CN3CCN(c4cc5c(cc4F)c(=O)c(C(=O)O)cn5C4CC4)CC3)cc2)cc(OC)c1OC | 16.4%
25 | COc1ccc(/C(=N\O)c2cc(OC)c(OC)c(OC)c2)c(OC)c1N | 42.9%
